# Counter-ions that a name gives are not always drawn.
# Tested on: Danio rerio larvae (5 dpf)
# Test: combined upward orientation toward moving lines (periods 7-14) minus DMSO control (percentage points); higher = more orientation with moving lines than DMSO larvae
# Conditions: 10 µM; exposure time: 3 h pre-incubation + 3 h imaging
# Method: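 Wild-type 5 dpf zebrafish larvae (n=48 per drug, 96-well plates, 28.5 °C) were exposed to Tocris FDA-approved library compounds at 10 µM (0.1% DMSO) for 3 h before and 3 h during imaging. Images were taken every 6 s during visual (moving coloured lines) and acoustic stimuli, and larvae were tracked with the DeepLabCut-based Z-LaP Tracker. Each behavioural measure is the treated-group mean minus the DMSO vehicle control mean (n=844), in percentage points. This mapping covers compounds with 4-character plate codes.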
row,SMILES,combined upward orientation toward moving lines
1,CC1CNc2c(cccc2S(=O)(=O)N[C@@H](CCCNC(=N)N)C(=O)N2CC[C@@H](C)C[C@@H]2C(=O)O)C1 (stereo not given in full) [Argatroban],0.479
2,CC(C)C(=O)Nc1ccc([N+](=O)[O-])c(C(F)(F)F)c1 [Flutamide],-15.3
3,Nc1nc2c(ncn2COCCO)c(=O)[nH]1 [Acyclovir],0.15
4,Cc1cccc(CN2CCN(C(c3ccccc3)c3ccc(Cl)cc3)CC2)c1 (stereo not given) [Meclizine dihydrochloride],-2.56
5,CN1CCC[C@@H]1Cc1c[nH]c2ccc(CCS(=O)(=O)c3ccccc3)cc12 [Eletriptan hydrobromide],-1.33
6,NC(=O)N1c2ccccc2C=Cc2ccccc21 [Carbamazepine],-1.82
7,O=C(O[C@@H]1C[C@@H]2C[C@H]3C[C@H](C1)N2CC3=O)c1c[nH]c2ccccc12 [Dolasetron mesylate],-0.866
8,O=C(O)c1cc(/N=N/c2ccc(S(=O)(=O)Nc3ccccn3)cc2)ccc1O [Sulfasalazine],-3.42
9,Cc1c(-c2ccc(O)cc2)n(Cc2ccc(OCCN3CCCCCC3)cc2)c2ccc(O)cc12 [Bazedoxifene acetate],1.97
10,CCOc1cc(CC(=O)N[C@@H](CC(C)C)c2ccccc2N2CCCCC2)ccc1C(=O)O [Repaglinide],-4.89
11,CO[C@H]1/C=C/O[C@@]2(C)Oc3c(C)c(O)c4c(O)c(c5c(nc6cc(C)ccn65)c4c3C2=O)NC(=O)/C(C)=C\C=C\[C@H](C)[C@H](O)[C@@H](C)[C@@H](O)[C@@H](C)[C@H](OC(C)=O)[C@@H]1C [Rifaximin],-3.95
12,CC(C)c1nc(CN(C)C(=O)N[C@H](C(=O)N[C@@H](Cc2ccccc2)C[C@H](O)[C@H](Cc2ccccc2)NC(=O)OCc2cncs2)C(C)C)cs1 [Ritonavir],-4.18
13,CC(C)CN(C[C@@H](O)[C@H](Cc1ccccc1)NC(=O)O[C@H]1CO[C@H]2OCC[C@H]21)S(=O)(=O)c1ccc(N)cc1 [Darunavir],0.247
14,CC(c1cc2ccccc2s1)N(O)C(N)=O (stereo not given) [Zileuton],-7.03
15,CNC(=O)c1ccccc1Sc1ccc2c(/C=C/c3ccccn3)n[nH]c2c1 [Axitinib],4.21
16,C=CC(=O)N1CCC[C@@H](n2nc(-c3ccc(Oc4ccccc4)cc3)c3c(N)ncnc32)C1 [Ibrutinib],-3.41
17,Cc1nc(Nc2ncc(C(=O)Nc3c(C)cccc3Cl)s2)cc(N2CCN(CCO)CC2)n1 [Dasatinib],-11
18,CN(CCOc1ccc(CC2SC(=O)NC2=O)cc1)c1ccccn1 (stereo not given) [Rosiglitazone],-10.5
19,COc1cc2nc(N3CCN(C(=O)c4ccco4)CC3)nc(N)c2cc1OC [Prazosin hydrochloride],-10.6
20,CCC(=O)O[C@]1(C(=O)SCF)[C@H](C)C[C@H]2[C@@H]3C[C@H](F)C4=CC(=O)C=C[C@]4(C)[C@@]3(F)[C@@H](O)C[C@@]21C [Fluticasone propionate],-9.35

row,SMILES,combined upward orientation toward moving lines
1,Cc1ccc(N(CC2=NCCN2)c2cccc(O)c2)cc1 [Phentolamine Mesylate],4.89
2,Cc1ccc(NC(=O)c2ccc(CN3CCN(C)CC3)cc2)cc1Nc1nccc(-c2cccnc2)n1 [Imatinib mesylate],-1.28
3,CC1(C)O[C@@H]2[C@@H](CO[C@@]3(COS(N)(=O)=O)OC(C)(C)O[C@@H]23)O1 [Topiramate],-4.17
4,COc1ccc([C@@H]2Sc3ccccc3N(CCN(C)C)C(=O)[C@@H]2OC(C)=O)cc1 [Diltiazem hydrochloride],-1.58
5,CCc1ccc(CCOc2ccc(CC3SC(=O)NC3=O)cc2)nc1 (stereo not given) [Pioglitazone hydrochloride],-3.8
6,CCC(C)(C)C(=O)O[C@H]1C[C@@H](C)C=C2C=C[C@H](C)[C@H](CC[C@@H]3C[C@@H](O)CC(=O)O3)[C@H]21 [Simvastatin],-3.05
7,CC(=O)S[C@@H]1CC2=CC(=O)CC[C@]2(C)[C@H]2CC[C@@]3(C)[C@@H](CC[C@@]34CCC(=O)O4)[C@H]12 [Spironolactone],-2.59
8,O=C(c1ccc(OCCN2CCCCC2)cc1)c1c(-c2ccc(O)cc2)sc2cc(O)ccc12 [Raloxifene hydrochloride],-2.81
9,Nc1nc(Cl)nc2c1ncn2[C@@H]1O[C@H](CO)[C@@H](O)[C@@H]1F [Clofarabine],-4.29
10,C[C@]12CCC(=O)C=C1CC[C@@H]1[C@@H]2[C@@H](O)C[C@@]2(C)[C@H]1CC[C@]2(O)C(=O)CO [Hydrocortisone],0.758
11,CCCCCOC(=O)Nc1nc(=O)n([C@@H]2O[C@H](C)[C@@H](O)[C@H]2O)cc1F [Capecitabine],-0.314
12,CC(C)N(CCCCOCC(=O)NS(C)(=O)=O)c1cnc(-c2ccccc2)c(-c2ccccc2)n1 [Selexipag],-4.38
13,CCOC(=O)C1=C(C)NC(C)=C(C(=O)OC)C1c1cccc(Cl)c1Cl (stereo not given) [Felodipine],-3.05
14,N[C@@H]1[C@H]2CN(c3nc4c(cc3F)c(=O)c(C(=O)O)cn4-c3ccc(F)cc3F)C[C@@H]12 [Trovafloxacin mesylate],-3.7
15,C[C@]12CC[C@@H]3c4ccc(O)cc4C[C@@H](CCCCCCCCC[S+]([O-])CCCC(F)(F)C(F)(F)F)[C@H]3[C@@H]1CC[C@@H]2O (stereo not given in full),0.781
16,CC/C(=C(\c1ccccc1)c1ccc(OCCN(C)C)cc1)c1ccccc1 [Tamoxifen citrate],-3.88
17,CCOc1nc2cccc(C(=O)O)c2n1Cc1ccc(-c2ccccc2-c2nnn[nH]2)cc1 [Candesartan],2.56
18,Cc1nc(-c2ccc(OCC(C)C)c(C#N)c2)sc1C(=O)O [Febuxostat],-3.47
19,CCCc1nc(C(C)(C)O)c(C(=O)O)n1Cc1ccc(-c2ccccc2-c2nnn[nH]2)cc1 [Olmesartan],-6.03
20,Cc1cn([C@H]2C=C[C@@H](CO)O2)c(=O)[nH]c1=O [Stavudine],-0.971

# From the supplement of paper PMC9950053
